Holding throughout (assay): log2 fold change, soluble protein after heating vs DMSO (PISA); higher = thermal stabilisation; K562 cells, 10 uM, 30 min; active = over 0.2 and 3.5 SD of the protein, either way, in both replicates (recomputed)
Compound in one experiment: Cc1ccc(NC(=O)c2ccc(CN3CC[C@H](N(C)C)C3)c(C(F)(F)F)c2)cc1Nc1nccc(-c2cncnc2)n1 [bafetinib]
In outline:
(§1)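 K562 cells at 2×10^6 cells/mL were given 10 μM compound for 30 min. Aliquots then went through 3 min of heating across 48°C-58°C, were pooled, and were extracted in PBS with 0.5% NP-40 at 4°C, and the supernatant after 21,000xg for 90 min was quantified by TMTpro 16plex LC-MS/MS with channel sums equalised. Thermal stability relative to control samples, from duplicates, is given as log2 fold change.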

Compound in experiment [1]: Cc1cccc(CC(=O)N2CCc3c2ccc(-c2cn(C)c4ncnc(N)c24)c3F)n1
A digest of the protocol: as §1

Compound in the next experiment: Cc1cn(-c2cc(NC(=O)c3ccc(C)c(Nc4nccc(-c5cccnc5)n4)c3)cc(C(F)(F)F)c2)cn1 [nilotinib]
A digest of the protocol: as §1

Compound in experiment [2]: Cc1nc(Nc2n[nH]c3c2CN(C(=O)N[C@H](CN(C)C)c2ccccc2)C3(C)C)c2sccc2n1
A digest of the protocol:
as §1

Compound in the next experiment: Cc1nc(Nc2ncc(C(=O)Nc3c(C)cccc3Cl)s2)cc(N2CCN(CCO)CC2)n1 [dasatinib]
In outline:
as §1

Compound in experiment [3]: Cc1ncc(-c2ccnc(Nc3ccc(S(C)(=O)=O)cc3)n2)n1C(C)C
In outline:
as §1

Compound in experiment [4]: Cn1cc(-c2ccc3c(c2)CCN3C(=O)Cc2cccc(C(F)(F)F)c2)c2c(N)ncnc21
In outline: as §1

Compound in experiment [5]: Cn1cc(-c2ccc3nnc(C(F)(F)c4ccc5ncccc5c4)n3n2)cn1
A digest of the protocol: as §1

Compound in a further experiment: Cn1cncc1[C@@](N)(c1ccc(Cl)cc1)c1ccc2c(c1)c(-c1cccc(Cl)c1)cc(=O)n2C [tipifarnib]
In outline:
as §1

Compound in another experiment: FC(F)(F)c1ccc(/C=C/c2nc(COc3ccc(CCCCn4ccnn4)cc3)co2)cc1 [mubritinib]
A digest of the protocol:
as §1

The full data set covers some 7,900 targets. This sample favours those with a hit. About 0.6% of all pairs of compound and target were hits. Unmarked numbers belong to inactive results.

Chain of UniProt Q13889 (Q13889 whole entry, looked up): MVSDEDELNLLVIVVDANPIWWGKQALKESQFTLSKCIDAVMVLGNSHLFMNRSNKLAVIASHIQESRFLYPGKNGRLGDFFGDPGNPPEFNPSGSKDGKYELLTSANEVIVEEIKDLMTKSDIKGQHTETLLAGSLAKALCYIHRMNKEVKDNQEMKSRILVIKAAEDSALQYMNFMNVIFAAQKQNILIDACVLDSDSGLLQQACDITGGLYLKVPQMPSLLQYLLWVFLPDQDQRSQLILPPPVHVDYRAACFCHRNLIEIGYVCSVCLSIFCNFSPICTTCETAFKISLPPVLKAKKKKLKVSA
Chain of UniProt Q14517 (Q14517 whole entry, looked up): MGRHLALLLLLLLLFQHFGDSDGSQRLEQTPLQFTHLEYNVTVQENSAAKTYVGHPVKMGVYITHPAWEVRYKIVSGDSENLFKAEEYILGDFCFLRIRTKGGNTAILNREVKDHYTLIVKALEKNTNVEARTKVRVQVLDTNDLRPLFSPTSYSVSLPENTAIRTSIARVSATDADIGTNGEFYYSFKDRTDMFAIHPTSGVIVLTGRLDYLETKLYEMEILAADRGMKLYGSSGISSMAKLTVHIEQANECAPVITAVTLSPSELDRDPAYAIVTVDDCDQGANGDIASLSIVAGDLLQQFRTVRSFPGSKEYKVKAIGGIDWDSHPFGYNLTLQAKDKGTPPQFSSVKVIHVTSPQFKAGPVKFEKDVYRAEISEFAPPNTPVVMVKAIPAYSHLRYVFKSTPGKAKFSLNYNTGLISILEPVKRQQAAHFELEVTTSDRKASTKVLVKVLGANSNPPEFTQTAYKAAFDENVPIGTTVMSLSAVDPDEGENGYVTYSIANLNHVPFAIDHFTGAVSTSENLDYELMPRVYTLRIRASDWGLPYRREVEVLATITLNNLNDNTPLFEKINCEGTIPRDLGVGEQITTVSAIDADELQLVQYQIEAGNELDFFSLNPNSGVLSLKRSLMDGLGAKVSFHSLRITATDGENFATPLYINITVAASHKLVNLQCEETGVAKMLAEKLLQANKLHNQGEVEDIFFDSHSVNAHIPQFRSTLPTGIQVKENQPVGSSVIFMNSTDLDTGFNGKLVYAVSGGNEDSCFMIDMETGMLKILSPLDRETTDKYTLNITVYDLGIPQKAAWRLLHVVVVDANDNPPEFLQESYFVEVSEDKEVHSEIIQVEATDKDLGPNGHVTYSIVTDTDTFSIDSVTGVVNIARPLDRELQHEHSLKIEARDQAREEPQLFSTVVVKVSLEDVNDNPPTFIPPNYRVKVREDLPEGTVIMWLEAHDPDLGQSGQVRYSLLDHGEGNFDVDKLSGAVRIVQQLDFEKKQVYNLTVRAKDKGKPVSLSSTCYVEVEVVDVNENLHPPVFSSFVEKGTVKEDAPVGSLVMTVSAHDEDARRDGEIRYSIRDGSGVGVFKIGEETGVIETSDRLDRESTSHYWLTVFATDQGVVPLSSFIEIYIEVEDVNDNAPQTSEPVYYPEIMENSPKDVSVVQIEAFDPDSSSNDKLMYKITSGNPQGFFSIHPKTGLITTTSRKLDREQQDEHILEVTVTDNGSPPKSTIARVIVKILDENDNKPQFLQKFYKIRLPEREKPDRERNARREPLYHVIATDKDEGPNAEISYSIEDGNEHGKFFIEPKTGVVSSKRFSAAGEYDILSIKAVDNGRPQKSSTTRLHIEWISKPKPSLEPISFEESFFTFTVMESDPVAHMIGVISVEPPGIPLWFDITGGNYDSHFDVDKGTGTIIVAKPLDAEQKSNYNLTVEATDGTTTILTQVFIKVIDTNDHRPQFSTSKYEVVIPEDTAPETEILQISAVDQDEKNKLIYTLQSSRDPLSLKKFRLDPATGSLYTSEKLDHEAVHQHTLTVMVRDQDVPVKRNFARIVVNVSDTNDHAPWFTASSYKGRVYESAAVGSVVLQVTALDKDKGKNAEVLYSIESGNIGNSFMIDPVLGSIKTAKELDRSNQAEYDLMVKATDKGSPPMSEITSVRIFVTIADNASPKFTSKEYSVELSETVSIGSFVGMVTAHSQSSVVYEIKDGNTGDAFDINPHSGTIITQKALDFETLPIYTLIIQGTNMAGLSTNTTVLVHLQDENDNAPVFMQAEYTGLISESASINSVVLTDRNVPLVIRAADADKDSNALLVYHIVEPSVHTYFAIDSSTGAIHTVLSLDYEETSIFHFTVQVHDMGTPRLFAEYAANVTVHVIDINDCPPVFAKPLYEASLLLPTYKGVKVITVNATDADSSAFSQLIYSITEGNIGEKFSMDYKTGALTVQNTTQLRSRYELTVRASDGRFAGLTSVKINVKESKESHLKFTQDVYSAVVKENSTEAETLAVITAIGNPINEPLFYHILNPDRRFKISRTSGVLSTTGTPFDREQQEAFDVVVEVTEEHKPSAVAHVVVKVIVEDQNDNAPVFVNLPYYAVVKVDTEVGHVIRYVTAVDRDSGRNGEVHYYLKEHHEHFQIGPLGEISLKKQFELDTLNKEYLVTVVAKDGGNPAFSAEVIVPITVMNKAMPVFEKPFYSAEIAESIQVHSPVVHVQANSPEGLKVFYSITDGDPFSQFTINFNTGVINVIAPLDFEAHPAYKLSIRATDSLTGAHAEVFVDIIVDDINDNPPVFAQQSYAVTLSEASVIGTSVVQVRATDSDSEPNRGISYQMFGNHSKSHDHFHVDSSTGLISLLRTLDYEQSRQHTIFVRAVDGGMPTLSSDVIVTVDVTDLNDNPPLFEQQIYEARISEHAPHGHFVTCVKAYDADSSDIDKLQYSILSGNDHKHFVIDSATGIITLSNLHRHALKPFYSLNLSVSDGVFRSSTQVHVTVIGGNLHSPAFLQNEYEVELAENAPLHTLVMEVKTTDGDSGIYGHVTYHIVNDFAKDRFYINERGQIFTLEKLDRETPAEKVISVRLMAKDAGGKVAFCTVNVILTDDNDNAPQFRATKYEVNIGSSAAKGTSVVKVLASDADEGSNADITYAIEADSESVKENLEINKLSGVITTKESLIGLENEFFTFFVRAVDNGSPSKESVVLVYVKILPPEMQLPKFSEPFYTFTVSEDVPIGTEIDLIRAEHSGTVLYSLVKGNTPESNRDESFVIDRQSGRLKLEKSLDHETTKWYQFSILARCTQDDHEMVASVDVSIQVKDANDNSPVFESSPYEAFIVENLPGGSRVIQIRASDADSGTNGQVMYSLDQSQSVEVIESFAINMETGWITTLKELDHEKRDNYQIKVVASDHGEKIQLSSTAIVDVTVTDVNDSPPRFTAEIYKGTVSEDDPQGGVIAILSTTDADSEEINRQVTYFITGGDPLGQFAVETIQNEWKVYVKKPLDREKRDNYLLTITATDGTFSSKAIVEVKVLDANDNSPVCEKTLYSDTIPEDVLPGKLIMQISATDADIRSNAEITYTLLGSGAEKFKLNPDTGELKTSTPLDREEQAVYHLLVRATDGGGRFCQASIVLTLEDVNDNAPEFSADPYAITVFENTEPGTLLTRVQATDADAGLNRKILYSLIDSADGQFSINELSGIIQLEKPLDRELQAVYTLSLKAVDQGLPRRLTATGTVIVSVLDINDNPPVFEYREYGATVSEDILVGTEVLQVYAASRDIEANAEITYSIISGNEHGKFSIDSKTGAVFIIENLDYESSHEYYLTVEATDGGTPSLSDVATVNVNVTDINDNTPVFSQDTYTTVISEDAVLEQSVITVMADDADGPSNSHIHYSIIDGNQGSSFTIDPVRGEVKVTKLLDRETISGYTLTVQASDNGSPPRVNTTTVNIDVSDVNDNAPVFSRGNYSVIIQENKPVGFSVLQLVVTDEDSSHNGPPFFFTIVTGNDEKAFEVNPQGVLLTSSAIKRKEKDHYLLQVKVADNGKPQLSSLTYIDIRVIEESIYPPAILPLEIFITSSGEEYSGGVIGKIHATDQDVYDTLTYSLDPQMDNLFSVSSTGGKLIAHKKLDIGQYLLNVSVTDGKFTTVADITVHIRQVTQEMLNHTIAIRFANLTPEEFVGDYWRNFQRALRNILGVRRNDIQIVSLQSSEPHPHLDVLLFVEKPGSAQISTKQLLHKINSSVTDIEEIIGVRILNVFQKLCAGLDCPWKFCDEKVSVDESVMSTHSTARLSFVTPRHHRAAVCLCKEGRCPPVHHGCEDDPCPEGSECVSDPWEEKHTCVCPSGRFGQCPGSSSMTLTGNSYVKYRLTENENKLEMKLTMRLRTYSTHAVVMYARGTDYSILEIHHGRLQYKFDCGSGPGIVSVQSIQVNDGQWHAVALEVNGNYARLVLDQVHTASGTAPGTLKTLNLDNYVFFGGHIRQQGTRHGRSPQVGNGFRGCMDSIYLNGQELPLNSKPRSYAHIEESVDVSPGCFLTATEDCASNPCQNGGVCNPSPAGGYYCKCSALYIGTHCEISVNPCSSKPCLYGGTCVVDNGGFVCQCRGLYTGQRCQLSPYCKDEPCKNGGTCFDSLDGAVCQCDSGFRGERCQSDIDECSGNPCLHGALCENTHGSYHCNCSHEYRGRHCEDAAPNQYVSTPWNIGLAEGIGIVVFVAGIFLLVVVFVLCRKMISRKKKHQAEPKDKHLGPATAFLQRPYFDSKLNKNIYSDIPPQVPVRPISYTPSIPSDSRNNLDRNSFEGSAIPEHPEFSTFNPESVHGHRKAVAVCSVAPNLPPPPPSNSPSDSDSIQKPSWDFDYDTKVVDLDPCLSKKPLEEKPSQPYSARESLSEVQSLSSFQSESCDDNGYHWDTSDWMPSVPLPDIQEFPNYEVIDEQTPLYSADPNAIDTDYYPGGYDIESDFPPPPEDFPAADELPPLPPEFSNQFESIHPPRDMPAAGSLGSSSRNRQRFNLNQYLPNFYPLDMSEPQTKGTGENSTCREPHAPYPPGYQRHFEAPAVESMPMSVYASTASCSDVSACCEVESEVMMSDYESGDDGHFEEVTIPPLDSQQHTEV
Chain of UniProt P23434 (P23434 whole entry, looked up): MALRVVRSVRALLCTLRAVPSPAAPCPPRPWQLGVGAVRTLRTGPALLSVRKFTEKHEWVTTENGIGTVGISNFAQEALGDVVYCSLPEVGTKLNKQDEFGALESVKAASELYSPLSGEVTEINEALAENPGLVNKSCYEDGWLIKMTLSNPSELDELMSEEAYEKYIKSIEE
Chain of UniProt P63218 (P63218 whole entry, looked up): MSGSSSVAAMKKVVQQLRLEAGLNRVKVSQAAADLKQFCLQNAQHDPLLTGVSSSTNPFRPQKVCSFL

Regarding FBXO6 (UniProt Q9NRD1), the log2 fold change with bafetinib is 0.442 (active); in [1], 0.015; with nilotinib it was -0.118; in [2], -0.004; with dasatinib, -0.202; in experiment [3] it was 0.044. The log2 fold change was 0.047 in experiment [4], -0.021 in experiment [5], -0.021 with tipifarnib and -0.038 with mubritinib.

As for HADHA (UniProt P40939), the log2 fold change with bafetinib was 0.293; in [1], 0.097; with nilotinib, 0.049; in experiment [2] it was -0.078; with dasatinib, -0.05; in [3], 0.036. Moreover, the log2 fold change in experiment [4] was 0.203; in experiment [5], 0.069; with tipifarnib it was -0.304; with mubritinib, 0.685 (active).

As to HHEX (UniProt Q03014), the log2 fold change with bafetinib is -0.039; in experiment [1], -0.024; with nilotinib, -0.033; in experiment [2], -0.056; with dasatinib it was 0.04; in [3], 0.008. Besides, the log2 fold change in experiment [4] was 0.373; in experiment [5] it was 0.044; with tipifarnib, -0.012; with mubritinib, 0.066.

As for HIST2H3A (UniProt Q71DI3), the log2 fold change is 0.198 with bafetinib; -0.183 in [1]; -0.054 in the experiment with nilotinib; -0.068 in experiment [2]; 0.215 with dasatinib; -0.032 in experiment [3]. The log2 fold change in experiment [4] was -0.258; in experiment [5], -0.054; with tipifarnib, 0.031; with mubritinib it was -0.037.

Turning to HMOX2 (UniProt P30519), the log2 fold change was 0.006 in the experiment with bafetinib; 0.048 in experiment [1]; 0.002 in the experiment with nilotinib; -0.08 in experiment [2]; -0.141 in the experiment with dasatinib; -0.006 in experiment [3]. For the same target, the log2 fold change in [4] was 0.067; in experiment [5] it was 0.003; with tipifarnib, 0.27 (active); with mubritinib, 0.062.

Consider GID4 (UniProt Q8IVV7), for which the log2 fold change with bafetinib is -0.059; in experiment [1], -0.058; with nilotinib, -0.051; in experiment [2], 0.003; in the experiment with dasatinib, -0.086; in experiment [3] it was 0.038. The log2 fold change in experiment [4] is -0.042; in experiment [5], -0.032; with tipifarnib, 0.116; with mubritinib, -0.029.

Regarding GALNT2 (UniProt Q10471), the log2 fold change in the experiment with bafetinib is -0.046; in experiment [1], 0.041; with nilotinib, -0.07; in experiment [2], -0.066; with dasatinib, -0.004; in experiment [3] it was 0.056. For the same target, the log2 fold change in experiment [4] was 0.032; in [5], -0.018; in the experiment with tipifarnib, 0.008; in the experiment with mubritinib, 0.008.

GTF3C5 isoform 3 (UniProt Q9Y5Q8): the log2 fold change is 0.028 in the experiment with bafetinib; -0.013 in experiment [1]; -0.04 with nilotinib; -0.167 in experiment [2]; -0.269 with dasatinib; -0.137 in experiment [3]. Also, the log2 fold change in experiment [4] was 0.027; in [5], -0.063; with tipifarnib, 0.01; in the experiment with mubritinib it was 0.065.

Consider FASTKD1 (UniProt Q53R41), for which the log2 fold change is 0.098 in the experiment with bafetinib; -0.021 in experiment [1]; -0.183 with nilotinib; 0.54 (active) in experiment [2]; -0.168 with dasatinib; -0.053 in [3]. Moreover, the log2 fold change in [4] is 0.217; in experiment [5], -0.064.

As to GTF2H3 (UniProt Q13889), the log2 fold change with bafetinib is -0.009; in experiment [1], 0.058; in the experiment with nilotinib it was 0.041; in experiment [2], 0; with dasatinib, 0.024; in experiment [3], -0.064. Besides, the log2 fold change is -0.113 in experiment [4], -0.02 in experiment [5], -0.025 with tipifarnib and 0.023 with mubritinib.

Take GNG5 (UniProt P63218): the log2 fold change in the experiment with bafetinib is 0.013; in [1] it was -0.048; with nilotinib, 0.12; in experiment [2] it was 0.023; with dasatinib it was 0.06; in [3], -0.051. Also, the log2 fold change in experiment [4] was 0.027; in experiment [5], 0.169; in the experiment with tipifarnib it was 0.027; in the experiment with mubritinib it was 0.039.

For GCSH (UniProt P23434), the log2 fold change in the experiment with bafetinib was -0.13; in [1] it was 0.095; with nilotinib, -0.022; in experiment [2], 0.01; with dasatinib, 0.015; in [3], -0.026. Moreover, the log2 fold change in experiment [4] was 0.016; in experiment [5] it was 0.016; with tipifarnib, -0.017; with mubritinib, -0.05.

For GNB2 (UniProt P62879), the log2 fold change in the experiment with bafetinib is 0.12; in experiment [1] it was -0.002; in the experiment with nilotinib, 0.077; in [2], -0.018; with dasatinib, 0.057; in experiment [3], -0.012. Also, the log2 fold change in experiment [4] is 0.028; in experiment [5], -0.032; in the experiment with tipifarnib, 0.003; in the experiment with mubritinib it was -0.028.

Regarding ICAM1 (UniProt P05362), the log2 fold change in the experiment with bafetinib is 0.031; in experiment [1], -0.024; with nilotinib it was 0.055; in experiment [2], 0.051; in the experiment with dasatinib it was -0.01; in [3] it was -0.019. The log2 fold change is 0.048 in [4], -0.006 in [5], 0.019 with tipifarnib and 0.046 with mubritinib.

With FAT1 (UniProt Q14517), the log2 fold change is -0.061 with bafetinib; 0.044 in experiment [1]; 0.013 with nilotinib; 0 in [2]; 0.046 in the experiment with dasatinib; -0.064 in experiment [3]. Further, the log2 fold change is 0.009 in [4], -0.052 in [5], 0.077 with tipifarnib and 0.057 with mubritinib.

These data come from the supplement of paper PMC10849652.
